Bioassay records (PubChem)
Sampled rows, rich in hits. Any-hit rate of the full collection: about 5.2%.
rTrxR1 inhibitor – rat TrxR1 inhibition. O89049. recombinant rTrxR1, NADPH fluorescence consumption, selenite substrate. Potency, µM (doses to about 114 µM), actives largely listed as inhibitors. 390,000 compounds, 1% hits. AID 588453; note: nearly all actives have a fitted effect of over 65% in size
Target sequence (O89049 whole entry, looked up): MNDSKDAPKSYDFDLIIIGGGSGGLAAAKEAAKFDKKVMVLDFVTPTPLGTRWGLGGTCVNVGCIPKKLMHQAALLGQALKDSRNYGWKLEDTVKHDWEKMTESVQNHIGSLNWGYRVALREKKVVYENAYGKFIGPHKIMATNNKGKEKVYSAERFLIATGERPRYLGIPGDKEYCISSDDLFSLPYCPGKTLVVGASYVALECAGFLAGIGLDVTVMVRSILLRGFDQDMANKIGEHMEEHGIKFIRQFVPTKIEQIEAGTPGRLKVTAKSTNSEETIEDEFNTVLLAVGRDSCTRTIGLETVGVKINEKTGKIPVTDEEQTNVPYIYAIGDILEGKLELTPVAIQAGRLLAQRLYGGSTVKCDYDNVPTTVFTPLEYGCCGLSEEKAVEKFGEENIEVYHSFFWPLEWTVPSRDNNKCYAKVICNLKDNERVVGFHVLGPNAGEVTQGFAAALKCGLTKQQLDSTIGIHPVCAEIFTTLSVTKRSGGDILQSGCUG
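Rat TrxR1 (90 nM in the dispensed reagent) was pre-reduced with 400 uM NADPH for 5 min at room temperature, then incubated with compound for 15 min. After 400 uM selenite was added, NADPH fluorescence (Ex 340/Em 450 nm) was followed for 8 min.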
mIDH1 inhibitor – inhibitors of human mutant IDH1 R132H; O75874; IDH1-R132H enzyme, NADPH consumption, diaphorase/resazurin fluorescence; Potency, µM (titrated, usually from 76.6 µM), most hits filed as inhibitors; 390,000 compounds, 0.093% hits; AID 602179; note: nearly all actives have a fitted effect of over 65% in size
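IDH1-R132H (0.5 ug/mL dispensed) in pH 7.5 Tris buffer was preincubated 30 min with compound, then given a substrate mix of 0.016 mM NADPH and 2 mM alpha-KG for 80 min at room temperature; remaining NADPH was read by diaphorase/resazurin fluorescence.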
TrxR1 substrate – substrates of rat thioredoxin reductase 1 | Potency, µM (highest dose often 114 µM) | AID 588456 | 390,000 compounds, 0.01% hits | purified TrxR1 substrate turnover, NADPH consumption readout; note: nearly all actives have a fitted effect of over 50% in size
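Rat TrxR1, dispensed at 90 nM, was prereduced with 400 uM NADPH (final) for 5 min at ~22 deg C, then incubated with compound 15 min before 400 uM selenite. A first-read NADPH fluorescence drop versus no-compound background flagged substrates.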
VDR inh – vitamin D3 receptor (human) inhibition; VDR-SRC2-3 peptide fluorescence polarization, 2 h; Potency, µM, most hits filed as inhibitors; 400,000 compounds, 0.93% hits; AID 504847; P11473
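Compounds are added to VDR with labelled SRC2-3 coactivator peptide and held 2 h at room temperature. Inhibition of the VDR–peptide interaction is then read as a change in fluorescence polarization.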
Sfp inh – Sfp phosphopantetheinyl transferase inhibition | Biochemical Sfp PPTase activity, qHTS | 310,000 compounds, 3.5% hits | Q9F4F7 | Potency, µM, actives largely listed as inhibitors;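 note: the enzyme is Sfp with the accession as filed and its product quenches rhodamine fluorescence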
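Sfp 15 nM + cpd, 15 min RT; start w/ rhodamine-CoA 5 uM, BHQ-2-YbbR 12.5 uM (final); 50 mM Hepes pH 7.6, 10 mM MgCl2, 0.01% NP-40, 0.01% BSA; read 525/598 nm at 0 and 30 min.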
PLK1 PBD block – PLK1 (human) polo-box domain binding inhibition; P53350; Plk1 PBD binding of FITC phosphopeptide, fluorescence polarization; Potency, µM, most hits filed as inhibitors; 360,000 compounds, 2.8% hits; AID 720504; note: series mostly up to about 57 µM; nearly all actives have a fitted effect of over 65% in size
A number is an active result; 0 = inactive; ? = inconclusive; - = no result shown; [ ] = remark or other dose. Calls come from the whole dose curve; as a rule, active = well fitted curve in the direction sought with a large enough effect; inconclusive = small, poorly fitted or top-dose-only effect, or another doubt; inactive = no such curve, though single readings can be large; an effect the other way counts as inactive or inconclusive.

SMILES	rTrxR1 inhibitor	mIDH1 inhibitor	TrxR1 substrate	VDR inh	Sfp inh	PLK1 PBD block
CCOc1ccc(C(C)=O)cc1COC(=O)c1ccccc1C(=O)N(C)Cc1ccccc1	50µM	0	0	0	-	0
COc1ccc(Cl)cc1C(=O)C1CCCN(Cc2cnc(N3CCOCC3)s2)C1 (stereo not drawn)	0	0	0	?	0	13.4µM
COc1ccccc1NC(=O)COC(=O)c1ccc(N2CCCC2=O)cc1	0	0	0	0	-	0
S=C(NCCCN(Cc1ccc(Cl)cc1)c1ccc(Br)cn1)NCc1ccc2nc[nH]c2c1	0	-	0	0	-	-
CCN(CC)C(=O)c1sc2c(c1C)c(=O)n(-c1ccc(OC)cc1OC)c(=O)n2CC(=O)c1ccccc1	0[11.4 µM]	0	0[11.4 µM]	0	0	0
COc1ccc(CCNC(=O)CN2C(=O)COc3ccc(S(=O)(=O)N4CCCC4)cc32)c(OC)c1	0	0	0	0	0	0
Cc1ccc(-c2nc3sccn3c2Nc2ccc(C)c(C)c2)cc1	0	?	0	0	-	-
Cc1ccc(C(c2c(C)[nH][nH]c2=O)c2c(C)[nH][nH]c2=O)cc1	0	0	0	?	0	27µM
Cc1ccccc1-c1cn(-c2ccccc2)c(=S)[nH]1	0	0	0	0	?	0
Cc1cc(C(=O)CS(=O)(=O)c2ccc(Cl)cc2)cc(C)c1O	45µM	0	0	0	0	0
FC(F)(F)c1cnc(-c2cnc(-c3cccnc3)nc2)c(Cl)c1	0	0	0	?	0	23.8µM
COC(=O)NCC(c1cccnc1)N1CCN(c2ccc(F)cc2)CC1 (stereo not drawn)	0[11.4 µM]	0	0[11.4 µM]	0	-	-
O=[N+]([O-])c1cc(S(=O)(=O)Nc2ccccc2)ccc1N1CCN(c2ccc(O)cc2)CC1	0	0	0	0	56µM	0
COC(=O)C1=C(C(=O)OC)[C@@H]2Nc3ccccc3[C@@]23C[C@@H](C(=O)OC)N(S(=O)(=O)c2ccc4c(c2)OCCN4C)C3=N1	-	-	-	-	0	-
N#C/C(=C\c1c(Oc2ccc(F)cc2)nc2ccccn2c1=O)c1nc2ccccc2s1	0	?	0	?	-	-
COc1ccccc1CNCc1ccc(OC)c2ccccc12	0	0	0[2.29 µM]	0	-	?
CCOc1ccc(Nc2cc(C)c(C#N)c3nc4ccccc4n23)cc1	0	0	0	0	-	-
O=C1N(Cc2cccc(Cl)c2)C[C@@H]2C[C@@H](c3ccccn3)N3CCC[C@@]123	?	0	0	0	50µM	0
COc1ccccc1C(C(C(=O)c1ccccc1)N1CCOCC1)N1CCOCC1 (stereo not drawn)	0	0	0	0	-	0
COc1ccc(C(C)(C)C)cc1NC(=S)NCCN1CCOCC1	0	0	0	0	17.8µM	23.8µM
COCc1nnc(NC(=O)CCCOc2ccccc2OC)s1	0	0	0	0	0	27µM
CCOc1cc(NS(=O)(=O)c2ccccc2)c(OCC)cc1NC(=O)c1ccco1	71µM	0	0	0	0	0
CCN(CC)CCn1c(NCc2ccccn2)nc2ccccc21	0	0	0	0	?	0
Cc1ccc2c(CNCc3ccccc3)cc(=O)oc2c1	0	0	0[0.0914 µM]	0	0	0
c1ccc(-c2nnc(-c3ccco3)o2)cc1	0	0	0	0	0	0
SMILES	rTrxR1 inhibitor	mIDH1 inhibitor	TrxR1 substrate	VDR inh	Sfp inh	PLK1 PBD block
Nc1ccccc1SC/C=C/CSc1ccccc1N	0	0	0	0	0	12µM
CC(C)(C)OC(=O)N1CCC(c2c(C(=O)N3CCN(c4ccccc4)CC3)cnn2-c2ccccc2)CC1	0	0	0	0	-	-
CC(/C=C/C(=O)NO)=C\[C@@H](C)C(=O)c1ccc(N(C)C)cc1	-	-	-	?	0	-
CC[N+](C)(C)c1ccc(/C=C/c2ccnc3ccccc23)cc1	0	-	0	-	-	-
Cc1nn(C)c(C)c1NS(=O)(=O)c1ccccc1Cl	0	0	0	0	-	?
O=C(NCC1CCCO1)c1ccccc1NS(=O)(=O)c1ccc(Br)s1 (stereo not drawn)	0	0	0	0	-	24µM
O=C(CSc1ccccc1)Nc1ccc(-c2nc3ccccc3[nH]2)cc1	0[11.4 µM]	0	0	0	0	0
Nc1ccccc1N=Nc1ccccc1N	0	0	0	0	0	0
CC1CCN(c2ncnc3c2nnn3C)CC1	0	0	0	0	-	-
CCOc1ccccc1NC(=O)COC(=O)CN(C)S(=O)(=O)c1ccc(C)cc1	0	0	0	?	0	27µM
COc1ccccc1-n1c(-c2ccco2)n[nH]c1=S	0	0	0	0	0	0
Cn1cccc1Cc1nnc(SCC(=O)Nc2ccc(F)cc2)n1-c1ccc(F)cc1	0	0	0	?	0	24µM
CC(=O)Oc1cccc2c1C(=O)c1c(OC(C)=O)cc(C(=O)O)cc1C2=O	0	?	0	?	0	?
CCOC(=O)c1c(-c2ccco2)csc1N	0	0	0	0	32µM	?
NC(=O)/C(=C\c1ccco1)NC(=O)c1ccco1	-	0	-	-	-	0
Cc1oc(=O)c(NC(=O)c2ccccc2)cc1C(=O)c1ccccc1	40µM	0	0	18µM	16µM	0
COC(=O)CCC(=O)OC1(C)C(=O)C2=COC(c3ccc(OC)cc3)=CC2=C(Br)C1=O (stereo not drawn)	14µM	0	0	?	0	12µM
CC(=O)N1c2ccc(S(=O)(=O)NCC3CCC(C(=O)NC4CCC(C)CC4)CC3)cc2CC1C (stereo not drawn)	0	?	0	0	0	0
Cc1nc(NS(=O)(=O)c2ccccc2)sc1NC(=O)OC(C)C	0	0	0	0	50µM	0
CCOC(=O)c1cc([N+](=O)[O-])c([N+](=O)[O-])cc1NC(C)=O	3.2µM	0	0	?	0	8.4µM
Cc1cccc(N2C(=O)C3CCCN3C2=S)c1C (stereo not drawn)	0	0	0	0	-	?
COc1ccc(O)c(N)c1	-	-	-	-	56.2µM	-
COCC(O)CNc1ccccc1 (stereo not drawn)	0	0	0	?	0	23.8µM
CCn1nnnc1NC(=O)c1cc(OC)c(OC)c(OC)c1	0	0	0	?	0	27µM
N[C@@H](C(=O)O)c1ccc(C(=O)O)c(O)c1	-	-	-	0	0	-
SMILES	rTrxR1 inhibitor	mIDH1 inhibitor	TrxR1 substrate	VDR inh	Sfp inh	PLK1 PBD block
CCOc1ccccc1Nc1ccc2cc(S(=O)(=O)N3CCCCC3)ccc2n1	0	0	0	0	-	-
CCN1CCc2c(sc(NC(=S)NC(=O)c3ccco3)c2C(N)=O)C1	0	0	0	0	22.4µM	23.8µM
COC(=O)CCCC[C@@H]1O[C@H](CCc2ccccc2)Cc2[nH]c(=S)[nH]c(=O)c21	-	-	-	-	-	0
Cc1ccc(OCCC(=O)NNC(=O)c2cc(C)oc2C)cc1	0	0	0	0	-	0
Cc1ccc(C2=NN(C(=O)CCC(=O)O)C(c3cccs3)C2)cc1 (stereo not drawn)	0	0	0	0	0	0
CCOC(=O)CS(=O)(=O)c1nc(-c2ccc(F)cc2)cc(C(F)(F)F)n1	?	0	0	?	0	5.3µM
CCOC(=O)c1ccc(CC(=O)c2ccc(O)c(O)c2O)o1	0	0	0	0	6.3µM	?
